From PubChem BioAssay
PfHsp90 set2: growth inhibition of yeast expressing Plasmodium Hsp90; AID 504621; hit rate 0.32% among 310,000; inhibition, % at 9.4 µM; S. cerevisiae expressing PfHsp90, BacTiter-Glo ATP, 48 h; yeast lacking PDR1 and PDR3 efflux regulators;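 active = every replicate shows inhibition above about 80%, whatever the replicate mean, limit read from the data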;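 also: 0% = DMSO neutral controls and 100% = 20 µM radicicol positive controls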
tim10-1 inh: growth inhibitors of tim10-1 mutant yeast; hit rate 2.2% among 330,000; inhibition, % at 20 µM; S. cerevisiae tim10-1 ts strain growth, BacTiter-Glo, 24 h; AID 463190;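 active = inhibition of at least 40%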;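 also: mutant grown at 25 °C; 0% = DMSO wells with yeast and 100% = wells holding no yeast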
tim23-1 inh: inhibits growth of tim23-1 mutant yeast; S. cerevisiae tim23-1 growth, BacTiter-Glo luminescence, 24 h; inhibition, % at 20 µM; hit rate 1.3% among 330,000; AID 463212;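 active = growth inhibition of the mutant yeast at or above 50%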;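 also: temperature-sensitive mutant grown at 25 °C; plate controls were DMSO-treated mutant yeast for no effect and medium wells lacking yeast for full effect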
TIM10 inh: TIM10 yeast growth inhibition | hit rate 1.4% among 330,000 | inhibition, % at 10 µM | S. cerevisiae TIM10 strain growth, BacTiter-Glo luminescence, 24 h | AID 463195;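 active = inhibition of 40% or more at the single tested concentration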;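 also: wild-type TIM10 isogenic control strain grown at permissive 25 °C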
V-ATPase pHluor: regulators of yeast V-ATPase proton transport; AID 504577; hit rate 0.37% among 350,000; response, % at 10 µM; S. cerevisiae, pHLuorin cytosolic pH fluorescence; in the data active = response mostly above about 7.3%, no sharp cut-off; inactive = mostly below about 5.4%; also: actives read high
tim10 confirm: confirmation of TIM10 yeast growth inhibitors; AID 463215; hit rate 63% among 4,600; inhibition, % at 10 µM; S. cerevisiae tim10 strain growth, BacTiter-Glo luminescence, 24 h; shares compounds with TIM10 inh;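 active = inhibition of yeast growth at or above a set limit in either of two replicates at 10 µM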;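 also: this counterscreen used the strain with wild-type TIM10; 0% = yeast with DMSO and 100% = medium wells lacking yeast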
* = called active by the depositor; . = not tested or not shown. Shown are actives, neighbours in structure and some others; about 3.7% of the full set was active somewhere.

SMILES | PfHsp90 set2 | tim10-1 inh | tim23-1 inh | TIM10 inh | V-ATPase pHluor | tim10 confirm
COc1ccc(C(=O)NNC(=S)NC(=O)c2ccco2)cc1 | . | 5 | -21 | 18 | -3 | .
CC(CN1CCCCC1)OC(=O)c1cccc(F)c1 (stereo not given) | -4 | -13 | 4 | 97* | 7 | -8
O=C(CCC(=O)NNC(=O)Nc1cccc(Cl)c1)NCc1ccccc1 | -25 | 6 | 3 | -15 | 4 | .
O=C(NC1CC1)c1ccc(Cl)c(S(=O)(=O)N2CCOCC2)c1 | -14 | 1 | -5 | -12 | 2 | .
CC(=O)c1ccccc1NS(=O)(=O)c1c(C)nn(-c2ccccc2)c1C | 10 | 32 | 48 | 47* | -2 | 30
COCc1[nH]nc2c1C(c1sccc1C)C(C#N)=C(N)O2 (stereo not given) | 8 | 34 | 31 | 53* | -4 | 28*
CC(C)CNc1nnnc2c1sc1nc(N3CCOCC3)c3c(c12)CC(C)(C)SC3 | -45 | 37 | 4 | 40* | 0 | 21
S=c1nc(SCc2ccccc2)[nH]c2ccccc12 | -3 | 36 | 12 | 49* | 0 | 40*
CCn1c(CNc2cccc(Cl)c2)nnc1SCc1ccccc1 | 13 | 39 | 44 | 41* | -1 | 49*
CCN(CC)CC(=O)N1CCCC(N2CCN(c3cccc(C(F)(F)F)c3)CC2)C1 (stereo not given) | 8 | 2 | -2 | -6 | 1 | .
CCOC(=O)c1ccc(N2C(=O)CC(N(C)CCc3ccc(OC)c(OC)c3)C2=O)cc1 (stereo not given) | 112* | 35 | 36 | 43* | 0 | 46*
CN(C(=O)c1ccc(NC(=O)Cc2ccc(NC(=O)C3CCCN(C(=O)C4CCC4)C3)cc2)cc1)C1CCCC1 (stereo not given) | 0 | . | . | . | 2 | .
CN(CC(=O)Nc1ccc(F)cc1)C(=O)COC(=O)c1nc(Cl)ccc1Cl | . | . | . | . | -1 | .
Cc1ccccc1Oc1nc2c(C)cccn2c(=O)c1/C=C(\C#N)C(=O)NC1CCS(=O)(=O)C1 (stereo not given) | 6 | 18 | 17 | 41* | -6 | 16
COc1cccc2cc(-c3n[nH]c(=S)n3C)oc12 | -1 | 38 | 28 | 42* | -1 | 20
CCC1CCCCN1C(=O)CSc1nnc2nc(C)cc(C)n12 (stereo not given) | -23 | 1 | 3 | 43* | -1 | -14
CCOc1ccccc1-n1c(SCC(N)=O)nnc1-c1cccnc1 | 11 | 15 | 13 | -1 | -1 | .
O=S(=O)(CCN1CCCCC1)Oc1ccc(Cl)cc1Cl | 5 | 37 | 41 | 50* | 2 | 27
NNC(=O)c1cn2ccccc2n1 | -20 | 2 | 4 | 10 | 4 | .
O=C(NC1CCN(Cc2ccccc2)CC1)c1cccc(Br)c1 | 25 | -34 | -23 | -5 | -1 | .
COc1ccc(NC(=O)CSc2nc3ccccc3c(=O)n2CCCO)cn1 | 14 | 16 | -2 | 9 | -1 | .
Cn1nccc1C(=O)N1CCN(c2ccccc2F)CC1 | -10 | 21 | 2 | -3 | 0 | .
Cc1ccc(NC(NC(=O)c2cccs2)C(Cl)(Cl)Cl)cc1 (stereo not given) | -5 | 35 | 32 | 50* | 2 | 38*
Nc1ccc(-c2nc3ncccc3o2)c(Cl)c1 | 2 | -3 | 42 | 42* | 3 | 23
O=C(Oc1cccc2ccccc12)c1ccccc1 | -7 | . | . | . | -2 | .
SMILES | PfHsp90 set2 | tim10-1 inh | tim23-1 inh | TIM10 inh | V-ATPase pHluor | tim10 confirm
CCN(CC)c1ccc2cc(/C(N)=N/NC(=O)c3cccs3)c(=O)oc2c1 | . | -27 | 37 | 47* | . | 37*
CS(=O)(=O)c1ccc(Cl)c(NC(=O)CSc2nnc3n2CCCCC3)c1 | . | . | . | . | -1 | .
O=C(CCCOc1ccc(Cl)cc1Cl)N/N=C/c1ccccc1O | 16 | -1 | 39 | 41* | -3 | 40*
Cc1ccnc(NS(=O)(=O)c2ccc(NS(=O)(=O)c3ccc([N+](=O)[O-])cc3)cc2)n1 | -7 | 14 | 18 | -10 | -4 | .
CC(C)C(C)(C#N)NC(=O)COC(=O)C1CCN(S(=O)(=O)c2ccc3c(c2)OCCO3)CC1 (stereo not given) | 5 | . | . | . | -1 | .
CCOC(=O)c1ccc2[nH]c3c(c2c1)CCCC3O (stereo not given) | -5 | 23 | 24 | 5 | 0 | .
Cc1ccc(S(=O)(=O)/N=C(/NC(=S)Nc2ccccc2)c2ccccc2)cc1 | -10 | 36 | 37 | 46* | -2 | -8
CC(C)CCNC(=O)c1ccc(C2SCC(=O)N2Cc2ccco2)cc1 (stereo not given) | 5 | 26 | 6 | 54* | 3 | 2
CC1CN(C)C(C)C/C1=N\Oc1ccc([N+](=O)[O-])cc1 (stereo not given) | 15 | -3 | 9 | -14 | -3 | .
